Assay results as given in PubChem BioAssay.
Inconclusive results are not listed. Calls of active or inactive are those of the source.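 Rule for the calls, unless noted: active = normalized viability below 100% at a tested concentration; inactive = the rest.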

Key:
[1] = viability loss in pontine glioma line – cell-based, SU-DIPG-XVII, MIPE5.0, CellTiter-Glo, qHTS, dose response (AID 1347060; cut-off not given, nearly all actives have AC50 up to about 26 µM;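 for AC50: cells exposed to compound for 48 hours before viability readout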); conditions: CellTiter-Glo ATP luminescence
[2] = viability loss in pontine glioma line – cell-based, SU-DIPG-XIII, MIPE4.0, CellTiter-Glo, qHTS, dose response (AID 1347061; cut-off not given, nearly all actives have AC50 up to about 37 µM;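 note: cells exposed to compound for 48 hours before readout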); conditions: CellTiter-Glo ATP luminescence
[3] = viability loss in pontine glioma line – cell-based, JHH-DIPG-1, MIPE4.0, CellTiter-Glo, qHTS, dose response (AID 1347062; cut-off not given, nearly all actives have AC50 up to about 27 µM;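 for AC50: cells exposed to compound for two days before readout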); conditions: JHH-DIPG-1 viability, CellTiter-Glo ATP luminescence
[4] = viability loss in pontine glioma line – cell-based, SU-DIPG-IV, MIPE4.0, CellTiter-Glo, qHTS, dose response (AID 1347063; cut-off not given, nearly all actives have AC50 up to about 30 µM;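 note: compound exposure lasted 48 hours before the viability readout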); conditions: CellTiter-Glo ATP luminescence
[5] = viability loss in pontine glioma line – cell-based, SU-DIPG-XIII, MIPE5.0, CellTiter-Glo, qHTS, dose response (AID 1347064; cut-off not given, nearly all actives have AC50 up to about 23 µM;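 for AC50: cells exposed to compound for 48 hours before the viability read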); conditions: CellTiter-Glo ATP luminescence
[6] = viability loss in pontine glioma line – cell-based, SU-DIPG-XXV, MIPE5.0, CellTiter-Glo, qHTS, dose response (AID 1347065; cut-off not given, nearly all actives have AC50 up to about 26 µM;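 note: cells exposed to compound for 48 hours before ATP readout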); conditions: CellTiter-Glo ATP luminescence
[7] = JHH-DIPG-1 glioma cell viability, MIPE5.0 library, CellTiter-Glo luminescence, qHTS (AID 1347067; cut-off not given, nearly all actives have AC50 up to about 26 µM;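 note: cells exposed to compound for 48 hours before readout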); conditions: JHH-DIPG-1 glioma viability, CellTiter-Glo ATP luminescence
[8] = growth inhibition of DIPG cells – cell-based, MIPE5.0 library, qHTS (AID 1347068; cut-off not given, nearly all actives have IC50 up to about 30 µM;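 for IC50: cells exposed to compound for 48 hours before viability readout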); conditions: SU-DIPG-XXV viability
[9] = viability loss with induced miR-34 in A549 – imaging, A549 dox-inducible miR-34, nuclei and caspase counts, primary screen (AID 1347080;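 active = compounds whose cell count with miR-34 switched on is under 0.7 times the count with it off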); conditions: A549 miR-34 inducible, Hoechst nuclei count, 48 h
[10] = MELAS cybrid and Rieske KO viability enhancers – cell-based, MELAS cybrids, Rieske KO mouse fibroblasts, CellTiter-Glo, primary screen (AID 1508586;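 active = mean z-score across replicates of 1.96 or higher in either the MELAS or the Rieske mutant cell line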;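 note: z relative to plate mean and SD of compound and empty wells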); conditions: low glucose
[11] = growth inhibition of DIPG cells – cell-based, MIPE4.0 library, CellTiter-Glo luminescence, qHTS (AID 1347066; cut-off not given, nearly all actives have AC50 up to about 30 µM;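 note: cells exposed to compound for 48 hours before readout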); conditions: SU-DIPG-VI viability, CellTiter-Glo ATP luminescence
[12] = drug combination growth inhibition, ovarian cancer – cell-based, oncology-focused library, rucaparib conditional, profiling panel (AID 1508598); conditions: patient-derived ovarian cancer cells, CellTiter-Glo viability, 144 h, stronger effect = lower value
[13] = compounds altering HSF1 focus formation in cells – imaging, Selleck Cancer Library (AID 1347162; in the data active = plate-normalised HSF1 focus index below about 0.46); conditions: human cells, HSF1 nuclear foci imaging, at 10 µM; SSMD: measured here: HSF1 foci SSMD mean; cell count: measured here: cell number; plate-normalised HSF1 focus index: stronger effect = lower value
[14] = stronger effect = lower value, cell number ratio, induced over uninduced
[15] = measured here: relative caspase fold change +Dox/-Dox
[16] = measured here: total cells with miR-34 induction, stronger effect = lower value
[17] = measured here: total cells without miR-34 induction
[18] = MELAS cybrid survival, CellTiter-Glo 48 h, stronger effect = higher value
[19] = Rieske KO mouse fibroblast survival, CellTiter-Glo 72 h

CC1(C)CC(=O)c2c(C(F)(F)F)nn(-c3ccc(C(N)=O)c(NC4CCC(OC(=O)CN)CC4)c3)c2C1 (configuration not stated)
2740: cell count [9, 17]
inactive: fold change [9, 14] 1.04
-1.59: z-score [10, 19]
0.875: fold change [9, 15]
2840: cell count [9, 16]
active: AC50 [1] 186 nM | AC50 [2] 662 nM | AC50 [3] 148 nM | AC50 [4] 418 nM | AC50 [5] 417 nM | AC50 [6] 235 nM | AC50 [7] 166 nM | IC50 [8] 263 nM | z-score [10, 18] 2.47

Cc1ccc(C(=O)Nc2cccc(C(F)(F)F)c2)cc1Nc1nc(-c2cccnc2)nc2c1cnn2C
4020: cell count [9, 16]
3950: cell count [9, 17]
-0.539: z-score [10, 18]
active: AC50 [1] 16600 nM | AC50 [3] 18700 nM | AC50 [4] 16600 nM | AC50 [5] 18600 nM | AC50 [11] 23500 nM | AC50 [7] 20900 nM
1.01: fold change [9, 15]
2.14: z-score [10, 19]
inactive: outcome [2] | outcome [8] | fold change [9, 14] 1.02

Cc1nc(N)ncc1-c1nc(N2CCOCC2)c2sc(C(C)(C)O)cc2n1
active: AC50 [1] 1660 nM | AC50 [2] 7430 nM | AC50 [3] 1320 nM | AC50 [4] 332 nM | AC50 [5] 3320 nM | AC50 [6] 1050 nM | IC50 [8] 4680 nM

Cn1cc(CNCC2CCN(c3ncc(C(=O)NO)cn3)CC2)c2ccccc21
0.734: fold change [9, 15]
active: AC50 [1] 417 nM | AC50 [2] 2640 nM | AC50 [3] 332 nM | AC50 [4] 418 nM | AC50 [5] 209 nM | AC50 [6] 132 nM | AC50 [7] 209 nM | viability ([12]; at 0.000305 µM, OCI-P5x cells, with rucaparib 20 µM, 100% = cells with rucaparib alone) 95.4% | viability ([12]; at 0.000305 µM, OCI-P5x cells, without rucaparib) 92.2% | viability ([12]; at 0.00122 µM, OCI-P5x cells, without rucaparib) 95.8% | viability ([12]; at 0.00488 µM, OCI-P5x cells, with rucaparib 20 µM, 100% = cells with rucaparib alone) 76.6% | viability ([12]; at 0.00488 µM, OCI-P5x cells, without rucaparib) 85.4% | viability ([12]; at 0.0195 µM, OCI-C5x cells, with rucaparib 10 µM, 100% = cells with rucaparib alone) 96.2% | viability ([12]; at 0.0195 µM, OCI-C5x cells, without rucaparib) 99.7% | viability ([12]; at 0.0195 µM, OCI-P5x cells, with rucaparib 20 µM, 100% = cells with rucaparib alone) 32.6% | viability ([12]; at 0.0195 µM, OCI-P5x cells, without rucaparib) 51.7% | viability ([12]; at 0.0781 µM, OCI-C5x cells, with rucaparib 10 µM, 100% = cells with rucaparib alone) 7.04% | viability ([12]; at 0.0781 µM, OCI-C5x cells, without rucaparib) 7.55% | viability ([12]; at 0.0781 µM, OCI-P5x cells, with rucaparib 20 µM, 100% = cells with rucaparib alone) 3.73% | viability ([12]; at 0.0781 µM, OCI-P5x cells, without rucaparib) 9.01% | viability ([12]; at 0.313 µM, OCI-C5x cells, with rucaparib 10 µM, 100% = cells with rucaparib alone) 5.05% | viability ([12]; at 0.313 µM, OCI-C5x cells, without rucaparib) 5.83% | viability ([12]; at 0.313 µM, OCI-P5x cells, with rucaparib 20 µM, 100% = cells with rucaparib alone) 1.63% | viability ([12]; at 0.313 µM, OCI-P5x cells, without rucaparib) 1.83% | viability ([12]; at 1.25 µM, OCI-C5x cells, with rucaparib 10 µM, 100% = cells with rucaparib alone) 3.87% | viability ([12]; at 1.25 µM, OCI-C5x cells, without rucaparib) 5.39% | viability ([12]; at 1.25 µM, OCI-P5x cells, with rucaparib 20 µM, 100% = cells with rucaparib alone) 1.03% | viability ([12]; at 1.25 µM, OCI-P5x cells, without rucaparib) 0.724% | viability ([12]; at 5 µM, OCI-C5x cells, with rucaparib 10 µM, 100% = cells with rucaparib alone) 4.54% | viability ([12]; at 5 µM, OCI-C5x cells, without rucaparib) 5.34% | viability ([12]; at 5 µM, OCI-P5x cells, with rucaparib 20 µM, 100% = cells with rucaparib alone) 1.24% | viability ([12]; at 5 µM, OCI-P5x cells, without rucaparib) 1.13%
984: cell count [9, 16]
1160: cell count [9, 17]
-2.7: z-score [10, 19]
inactive: fold change [9, 14] 0.846 | z-score [10, 18] -0.103 | viability ([12]; at 0.000305 µM, OCI-C5x cells, with rucaparib 10 µM, 100% = cells with rucaparib alone) 126% | viability ([12]; at 0.000305 µM, OCI-C5x cells, without rucaparib) 118% | viability ([12]; at 0.00122 µM, OCI-C5x cells, with rucaparib 10 µM, 100% = cells with rucaparib alone) 125% | viability ([12]; at 0.00122 µM, OCI-C5x cells, without rucaparib) 133% | viability ([12]; at 0.00122 µM, OCI-P5x cells, with rucaparib 20 µM, 100% = cells with rucaparib alone) 104% | viability ([12]; at 0.00488 µM, OCI-C5x cells, with rucaparib 10 µM, 100% = cells with rucaparib alone) 116% | viability ([12]; at 0.00488 µM, OCI-C5x cells, without rucaparib) 138%

O=C1NC(=O)/C(=C\c2ccc(-c3ccc(F)cc3)o2)S1
inactive: outcome [1] | outcome [2] | outcome [3] | outcome [4] | outcome [5] | outcome [11] | outcome [8]

COc1nccc(-c2c(-c3ccc(F)cc3)ncn2C2CCNCC2)n1
inactive: outcome [1] | outcome [2] | outcome [3] | outcome [4] | outcome [5] | outcome [6] | outcome [7] | outcome [8]

N[C@@]1(C(=O)O)CS(=O)(=O)[C@H]2[C@H](C(=O)O)[C@H]21
inactive: outcome [1] | outcome [2] | outcome [3] | outcome [4] | outcome [5] | outcome [11] | outcome [7] | outcome [8]

CS(=O)(=O)c1ccc(-c2cnc(N)c(C(=O)Nc3ccccc3)n2)cc1
inactive: outcome [1] | outcome [2] | outcome [3] | outcome [4] | outcome [5] | outcome [11] | outcome [7] | outcome [8] | fold change [9, 14] 1.01 | z-score [10, 18] -0.286
4300: cell count [9, 16]
4270: cell count [9, 17]
0.481: fold change [9, 15]
0.758: z-score [10, 19]

CCCCCCCCCC(=O)N[C@@H](Cc1c[nH]c2ccccc12)C(=O)N[C@H](CC(N)=O)C(=O)N[C@@H](CC(=O)O)C(=O)N[C@@H]1C(=O)NCC(=O)N[C@@H](CCCN)C(=O)N[C@@H](CC(=O)O)C(=O)N[C@H](C)C(=O)N[C@@H](CC(=O)O)C(=O)NCC(=O)N[C@H](CO)C(=O)N[C@@H]([C@@H](C)CC(=O)O)C(=O)N[C@@H](CC(=O)c2ccccc2N)C(=O)O[C@@H]1C
inactive: outcome [1] | outcome [2] | outcome [3] | outcome [4] | outcome [5] | outcome [11] | outcome [7]

O=C(CCN1CCN(C(=O)OCc2cc(Cl)cc(Cl)c2)CC1)c1ccc2[nH]c(=O)oc2c1
active: AC50 [1] 20900 nM | AC50 [5] 23500 nM | AC50 [7] 16600 nM
inactive: outcome [2] | outcome [3] | outcome [4] | outcome [11] | outcome [8]

Cc1ccc(C(=O)Nc2cccc(C(F)(F)F)c2)cc1-c1ccc2nc(NCCN3CCOCC3)ncc2c1
active: AC50 [1] 2350 nM | AC50 [2] 6620 nM | AC50 [3] 6620 nM | AC50 [4] 4690 nM | AC50 [5] 3720 nM | AC50 [6] 2090 nM | AC50 [7] 2950 nM

Clc1ccc2c(N3CCN(CCCN4CCN(c5ccnc6cc(Cl)ccc56)CC4)CC3)ccnc2c1
8600: cell count [9, 16]
8790: cell count [9, 17]
1.67: fold change [9, 15]
inactive: outcome [1] | outcome [2] | outcome [3] | outcome [4] | outcome [5] | outcome [11] | outcome [7] | outcome [8] | fold change [9, 14] 0.978

COc1ccc(CCN2CCN(CCCc3ccccc3)CC2)cc1OC
inactive: outcome [1] | outcome [2] | outcome [3] | outcome [4] | outcome [5] | outcome [11] | outcome [7] | outcome [8] | plate-normalised HSF1 focus index [13] 1.24
6890: cell count [13]
3.93: SSMD [13]
